Source: article PMC4336329 (PLoS ONE, 2015)
The whole screen tested about 310,000 compounds, of which about 14,000 (4.5%) showed an effect of 50% or more. Effects have a minus sign here. The sample holds strong results, similar compounds and a random draw of the others, so the mix is not that of the screen.

These compounds were tested against human ether-à-go-go-related gene (hERG) potassium channel (human, UniProt Q12809) (assay: primary screen, population patch clamp on CHO cells stably expressing hERG; higher = less effect of the substance).
Sequence of human ether-à-go-go-related gene (hERG) potassium channel (Q12809 whole entry, looked up): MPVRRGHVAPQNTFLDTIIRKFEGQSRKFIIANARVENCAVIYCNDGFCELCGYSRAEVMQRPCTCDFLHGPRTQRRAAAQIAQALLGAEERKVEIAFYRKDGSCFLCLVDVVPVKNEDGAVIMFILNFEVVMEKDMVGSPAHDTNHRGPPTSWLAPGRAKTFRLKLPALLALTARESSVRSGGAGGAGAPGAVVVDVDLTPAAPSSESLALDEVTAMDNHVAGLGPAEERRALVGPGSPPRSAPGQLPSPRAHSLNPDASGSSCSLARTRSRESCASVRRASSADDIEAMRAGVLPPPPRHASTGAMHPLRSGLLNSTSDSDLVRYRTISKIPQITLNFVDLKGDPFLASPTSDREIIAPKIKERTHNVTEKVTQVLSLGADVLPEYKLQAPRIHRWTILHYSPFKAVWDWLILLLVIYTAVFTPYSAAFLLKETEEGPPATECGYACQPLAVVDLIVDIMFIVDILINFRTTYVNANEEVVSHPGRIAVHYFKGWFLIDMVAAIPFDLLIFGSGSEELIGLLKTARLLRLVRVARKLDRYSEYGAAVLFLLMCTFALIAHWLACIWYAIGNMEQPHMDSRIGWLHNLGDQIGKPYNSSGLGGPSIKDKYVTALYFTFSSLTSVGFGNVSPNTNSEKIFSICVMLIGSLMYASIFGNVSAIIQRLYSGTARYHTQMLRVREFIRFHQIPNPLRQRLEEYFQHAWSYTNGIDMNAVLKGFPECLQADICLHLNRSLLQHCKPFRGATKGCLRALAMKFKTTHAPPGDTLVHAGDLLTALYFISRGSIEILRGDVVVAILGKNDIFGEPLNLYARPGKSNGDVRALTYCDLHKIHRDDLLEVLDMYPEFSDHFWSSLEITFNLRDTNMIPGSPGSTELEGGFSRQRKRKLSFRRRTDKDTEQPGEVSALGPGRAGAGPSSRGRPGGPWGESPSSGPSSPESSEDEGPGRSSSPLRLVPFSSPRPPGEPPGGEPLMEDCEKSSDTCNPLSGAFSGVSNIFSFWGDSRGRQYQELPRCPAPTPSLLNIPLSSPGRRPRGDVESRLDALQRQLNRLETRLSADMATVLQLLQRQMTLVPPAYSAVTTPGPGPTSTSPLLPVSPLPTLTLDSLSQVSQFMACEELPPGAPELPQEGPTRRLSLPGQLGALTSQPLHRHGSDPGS
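Also: peak tail current of the secondary pulse compared with the same well before compound.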

| SMILES | hERG current change (%, negative = inhibition) at 10uM |
| --- | --- |
| O=C(CC1N=C2c3ccccc3N=C(SCc3ccc(F)cc3)N2C1=O)NCc1ccco1 (stereo not drawn) | -73.9% |
| CCOC(=O)c1nc(C)n(-c2ccc(Cl)cc2Cl)n1 | 8.75% |
| CN(Cc1ccccc1)Cc1c[nH]c2ccccc12 | -16.5% |
| COCc1ccc(C(=O)N2CCCC(N3CCN(c4ccc(F)cc4)CC3)C2)o1 (stereo not drawn) | -47.3% |
| CCN(CC)CCOC(=O)c1ccc([N+](=O)[O-])cc1.Cl | -23.1% |
| O=[N+]([O-])c1ccc2c(c1)nc1n2CCN(c2ccccc2)C1 | -26.1% |
| O=P(O)(CCc1ccccn1)CN1CCOCC1 | 6.28% |
| CCCn1c(=NC(=O)c2ccco2)c(C(=O)OCC)cc2c(=O)n3ccccc3nc21 | -66.7% |
| Cc1ccc(/C=C/C(=O)NCc2ccccn2)o1 | -26.4% |
| CCN1CCN(C(=O)c2nn(C)c3c2CS(=O)(=O)c2ccccc2-3)CC1 | 12% |
| O=C(COc1ccc(Br)cc1F)NC1CCN(Cc2ccccc2)CC1 | -74% |
| CCOC(=O)C(CCCOc1ccccc1C)C(=O)OCC | 6.43% |
| CCN1C(=O)CC(N2CCC(Cc3ccccc3)CC2)C1=O (stereo not drawn) | -2.52% |
| CC(=O)Nc1ccc(S(=O)(=O)NC2C3(C)CCC(C3)C2(C)C)cc1 (stereo not drawn) | 16.9% |
| COc1ccc(-c2c[n+]3c(n2-c2c(C)n(C)n(-c4ccccc4)c2=O)CCCCC3)cc1.[Br-] | 4.43% |
| Cc1cc(N2CCN(Cc3ccc4c(c3)OCO4)CC2)n2ncnc2n1 | 7.64% |
| O=C(c1ccc([N+](=O)[O-])cc1)N1CCSC1c1cccc(Cl)c1 (stereo not drawn) | -69.3% |
| O=C(NCCCN1CCCCC1)C1CC(=O)N(CCc2ccccc2)C1 (stereo not drawn) | 12.3% |
| COc1ccc(-n2c(-c3ccc(Cl)cc3)c[n+]3c2CCc2ccccc2-3)cc1.[Br-] | -78.4% |
| O=C(CN1CCCCCC1)Nc1c(Cl)cc(Cl)cc1Cl | -5.28% |
| COc1ccc(C(=O)Nc2ccccc2N2CCN(C(=O)c3ccccc3)CC2)cc1Br | -8.68% |

| SMILES | hERG current change (%, negative = inhibition) at 10uM |
| --- | --- |
| Cc1ccc(S(=O)(=O)N2CCn3cccc3C2C)cc1 (stereo not drawn) | -22.7% |
| CN1CCN(C2=Cc3ccccc3Sc3cc(F)c(Cl)cc32)CC1.O=C(O)/C=C\C(=O)O | -12.4% |
| COc1ccc(NC(=O)C2=C(C)Nc3ncnn3C2c2ccccc2C(F)(F)F)c(OC)c1 (stereo not drawn) | 2.77% |
| CCOC(=O)c1[nH]c(Cc2[nH]c(C(=O)OCC)c(C)c2CCC(=O)OC)c(CCC(=O)OC)c1C | 3.71% |
| CC(=O)/C(C(=N)N1CCN(C(c2ccccc2)c2ccccc2)CC1)=C(\C)O | 8.3% |
| OCCCC1CCCCN1Cc1nc(Cc2ccccc2Cl)no1 (stereo not drawn) | -78.9% |
| OCCC1CN(Cc2cccn2-c2ncccn2)CCN1CCc1ccccc1 (stereo not drawn) | -68.2% |
| Cc1nc(NS(=O)(=O)c2ccccc2)sc1C(=O)N/N=C/c1ccccc1 | -2% |
| COC(=O)CSc1nnc(COc2cccc3ccccc23)o1 | 13.6% |
| COc1ccccc1N1CCN(C(=O)CCn2c(=O)[nH]c3ccsc3c2=O)CC1 | 8.71% |
| CCOC(=O)C1CCN(Cc2ccc(OC)cc2OC)CC1 | -45.2% |
| CC1=C(C#N)C(NC(=O)C(C)(C)C)(C(F)(F)F)C(=O)N1 (stereo not drawn) | 1.3% |
| O=C(NCC1CCCN(C2Cc3ccccc3C2)C1)c1cccs1 (stereo not drawn) | -40.7% |
| CCN1CCCC1CNC(=O)CN1C(=O)COc2ccc(C)cc21 (stereo not drawn) | -12.4% |
| Cc1ccc(/C(O)=C2/C(=O)C(=O)N(Cc3ccco3)C2c2cccs2)cc1 (stereo not drawn) | -8.53% |
| Cc1cc(C(=O)NNC(=O)c2sccc2C)c(C)o1 | 7.27% |
| O=C1NC(=O)C(CCc2ccncc2)(c2ccccc2)C(=O)N1 | 5.76% |
| COc1ccc(CC(=O)NC(C)C2COc3ccccc3O2)cc1OC (stereo not drawn) | -0.81% |
| Cc1ccc(C)c(OCCCNC2CCCC2)c1C.O=C(O)C(=O)O | -10.3% |
| COc1cc(C(=O)Nc2nc(-c3ccc(F)cc3)cs2)ccc1OCC(=O)N1CCOCC1 | -53.3% |
| COC(=O)C1=CO[C@@H](C)[C@H]2CN3CC[C@]4(C(=O)Nc5ccccc54)[C@@H]3C[C@H]12 | 15.5% |
